Laboratory results published in PubChem BioAssay (NCI).
Values joined by “and” are separate entries in the source; they are usually repeats but may differ in a detail not shown here. Identical values can stand only once. This is part of a sample that, as a whole, favours compounds with a hit. Of some 83,000 tested, about 20% had one in any assay.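 How to read the values: 0–100, growth inhibition (40 = 60% inhibited); 0, no net growth; -100 to 0, cell death (-40 = 40% of starting cells died; -100 = all dead).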 Active and inactive are the calls of the source. The calls were made as follows: active = growth percent below 10; inactive = the rest.

Tests used:
Experiment in all cases: NCI-60 one-dose screen, 48 h (100 = growth as untreated, 0 = no growth, -100 = all killed)
Conditions in all cases: 10 µM unless noted
DU-145 prostate = system: DU-145 prostate
K-562 leukemia = system: K-562 leukemia
MALME-3M melanoma = system: MALME-3M melanoma
MDA-MB-231 breast = system: MDA-MB-231 breast
RXF 393 renal = system: RXF 393 renal
SF-268 CNS = system: SF-268 CNS
SF-295 CNS = system: SF-295 CNS
SF-539 CNS = system: SF-539 CNS
UACC-257 melanoma = system: UACC-257 melanoma
M14 melanoma = system: M14 melanoma

Measured: growth

CCCCCCCCCCCCCCCCC(C(=O)O)C(O)(CC(=O)O)C(=O)O (configuration not stated)
109% (inactive) and -20.3% (active): SF-539 CNS
124% (inactive) and -1.43% (active): DU-145 prostate
90.9% (inactive) and 1.15% (active): K-562 leukemia
98.4% (inactive) and 9.56% (active): RXF 393 renal
102% (inactive) and -34.8% (active): M14 melanoma
108% (inactive) and -8.6% (active): MALME-3M melanoma
inactive: MDA-MB-231 breast 126% and 14.1% | SF-268 CNS 116% and 10% | SF-295 CNS 15.4% | UACC-257 melanoma 115% and 18.2%

COc1cc(C(O)C2C(=O)OCC2C2(c3ccc4c(c3)OCO4)SCCCS2)cc(OC)c1OC (configuration not stated)
inactive: DU-145 prostate 103% | K-562 leukemia 97.7% | MALME-3M melanoma 91.1% | MDA-MB-231 breast 95.3% | RXF 393 renal 101% | SF-268 CNS 94.3% | SF-295 CNS 92.9% | SF-539 CNS 102% | UACC-257 melanoma 104% | M14 melanoma 96.8%

CC(C)(O)C(=O)O
inactive: DU-145 prostate 94.5% | K-562 leukemia 123% | MALME-3M melanoma 88.4% | MDA-MB-231 breast 86.4% | RXF 393 renal 113% | SF-268 CNS 103% | SF-295 CNS 103% | SF-539 CNS 101% | UACC-257 melanoma 99.8% | M14 melanoma 101%

Nc1cc(N)c(N)cc1N
inactive: DU-145 prostate 109% | MALME-3M melanoma 62% | MDA-MB-231 breast 89.6% | RXF 393 renal 51.3% | SF-268 CNS 74.2% | SF-295 CNS 87.8%
active: K-562 leukemia 9.58% | SF-539 CNS -3.2% | UACC-257 melanoma -46.4%

O=C1CSC2=NCCN12
inactive: DU-145 prostate 111% and 107% | K-562 leukemia 74.2% and 76.4% | MALME-3M melanoma 91.7% and 120% | MDA-MB-231 breast 104% and 103% | RXF 393 renal 81.5% and 98.4% | SF-268 CNS 97.4% and 96.9% | SF-295 CNS 102% and 81% | SF-539 CNS 94.3% and 91.7% | UACC-257 melanoma 71.9% and 103% | M14 melanoma 90.1% and 91.6%

Nc1ccc2c(O)cc(S(=O)(=O)O)cc2c1
inactive: DU-145 prostate 114% and 110% | K-562 leukemia 93% and 96.7% | MALME-3M melanoma 122% and 111% | MDA-MB-231 breast 107% and 106% | RXF 393 renal 110% and 89.3% | SF-268 CNS 118% and 101% | SF-295 CNS 99.5% | SF-539 CNS 87.2% and 96% | UACC-257 melanoma 101% and 94.3% | M14 melanoma 98.7%

N#CC(C#N)N=Nc1ccc(Cl)cc1
inactive: DU-145 prostate 68.2% | K-562 leukemia 10.2% | MALME-3M melanoma 15.6% | MDA-MB-231 breast 47.2% | RXF 393 renal 61.4% | SF-268 CNS 84.9% | SF-295 CNS 94.7% | SF-539 CNS 53.1% | UACC-257 melanoma 20.8% | M14 melanoma 60.1%

O=c1n(CC2CO2)c(=O)n(CC2CO2)c(=O)n1CC1CO1 (configuration not stated)
inactive: DU-145 prostate 25.7% | K-562 leukemia 81.3% | MALME-3M melanoma 70.7% | MDA-MB-231 breast 107% | RXF 393 renal 64.2% | SF-268 CNS 47.9% | SF-295 CNS 13.9% | SF-539 CNS 28.6% | UACC-257 melanoma 61.4% | M14 melanoma 61.9%

NC(Cc1c[nH]c2ccccc12)C(=O)O (configuration not stated)
inactive: DU-145 prostate 103% and 113% | K-562 leukemia 136% and 101% | MALME-3M melanoma 118% and 96.3% | MDA-MB-231 breast 104% and 97.1% | RXF 393 renal 91.4% and 103% | SF-268 CNS 105% and 101% | SF-295 CNS 99.4% and 102% | SF-539 CNS 93.8% and 96.8% | UACC-257 melanoma 66.9% and 94% | M14 melanoma 93.2% and 98.4%

CC(=O)Nc1ccc(S(N)(=O)=O)cc1
inactive: DU-145 prostate 111% and 113% | K-562 leukemia 102% and 110% | MALME-3M melanoma 109% | MDA-MB-231 breast 102% and 119% | RXF 393 renal 115% | SF-268 CNS 105% and 115% | SF-295 CNS 93.8% and 92.8% | SF-539 CNS 100% and 101% | UACC-257 melanoma 88.6% and 94.9% | M14 melanoma 98.6% and 103%

O=C(O)/C=C\C(=O)Nc1cccc2ccccc12
inactive: DU-145 prostate 109% and 123% | K-562 leukemia 110% and 94% | MALME-3M melanoma 116% and 119% | MDA-MB-231 breast 85.1% and 107% | RXF 393 renal 113% and 132% | SF-268 CNS 78.6% and 107% | SF-295 CNS 117% and 104% | SF-539 CNS 89.2% and 110% | UACC-257 melanoma 95.1% and 101% | M14 melanoma 99.6% and 96.8%

CC(C)NCC(O)c1ccc(O)c(O)c1 (configuration not stated)
inactive: DU-145 prostate 110% and 119% and 103% | K-562 leukemia 112% and 101% | MALME-3M melanoma 101% and 88.7% and 141% | MDA-MB-231 breast 84% and 78.9% and 85.1% | RXF 393 renal 103% and 105% | SF-268 CNS 102% and 106% and 86.6% | SF-295 CNS 108% and 110% and 105% | SF-539 CNS 95.9% and 87.7% and 85.6% | UACC-257 melanoma 109% and 102% | M14 melanoma 98.1% and 96.8% and 113%

CC1(C)COC(=S)N1
inactive: DU-145 prostate 114% | K-562 leukemia 91.7% | MALME-3M melanoma 104% | MDA-MB-231 breast 96.5% | RXF 393 renal 98.8% | SF-268 CNS 107% | SF-295 CNS 98.4% | SF-539 CNS 107% | UACC-257 melanoma 99.6% | M14 melanoma 101%

Cc1ccc(=O)[nH]n1
inactive: DU-145 prostate 101% and 116% | K-562 leukemia 99.7% and 97.2% | MALME-3M melanoma 112% and 106% | MDA-MB-231 breast 118% | RXF 393 renal 105% | SF-268 CNS 99.4% and 103% | SF-295 CNS 113% and 101% | SF-539 CNS 110% and 109% | UACC-257 melanoma 101% and 94.1% | M14 melanoma 111% and 110%

c1ccc(CNCCNCc2ccccc2)cc1
inactive: DU-145 prostate 114% | K-562 leukemia 98.1% | MALME-3M melanoma 109% | MDA-MB-231 breast 118% | RXF 393 renal 104% | SF-268 CNS 120% | SF-295 CNS 90.8% | SF-539 CNS 101% | UACC-257 melanoma 117% | M14 melanoma 111%

CC1=C/C(O)CC(=O)Cc2nc(co2)C(=O)N2CCC=C2C(=O)OC(C(C)C)C(C)/C=C\C(=O)NC/C=C\1 (configuration not stated)
inactive: DU-145 prostate 90.7% | K-562 leukemia 48.4% | MALME-3M melanoma 125% | MDA-MB-231 breast 98.6% | RXF 393 renal 93.6% | SF-268 CNS 93.3% | SF-295 CNS 101% | SF-539 CNS 104% | UACC-257 melanoma 75.4% | M14 melanoma 15.4%

CCCCOc1ccc(Nc2cc(Cl)ccc2C(=O)O)cn1
inactive: DU-145 prostate 120% and 121% | K-562 leukemia 107% and 108% | MALME-3M melanoma 140% and 121% | MDA-MB-231 breast 113% and 111% | RXF 393 renal 130% and 104% | SF-268 CNS 111% and 107% | SF-295 CNS 108% and 109% | SF-539 CNS 99.1% and 97.7% | UACC-257 melanoma 111% and 98.2% | M14 melanoma 101% and 107%

NC1CCC(C(=O)O)CC1 (configuration not stated)
inactive: DU-145 prostate 108% and 115% | K-562 leukemia 107% and 109% | MALME-3M melanoma 115% and 106% | MDA-MB-231 breast 97.3% and 113% | RXF 393 renal 112% and 106% | SF-268 CNS 105% | SF-295 CNS 106% and 110% | SF-539 CNS 98.9% and 102% | UACC-257 melanoma 107% and 113% | M14 melanoma 96.5% and 99.3%

Nc1ncnc2c1ncn2C1OC(COP(=O)(O)O)C(O)C1O (configuration not stated)
inactive: DU-145 prostate 120% | K-562 leukemia 119% | MDA-MB-231 breast 102% | RXF 393 renal 131% | SF-268 CNS 126% | SF-539 CNS 105% | UACC-257 melanoma 110% | M14 melanoma 111%

CCN(CCNS(C)(=O)=O)c1ccc(N)c(C)c1
inactive: DU-145 prostate 70.4% and 123% | K-562 leukemia 27.9% and 95.5% | MALME-3M melanoma 93.6% and 119% | MDA-MB-231 breast 109% and 97.4% | RXF 393 renal 72.4% and 78.3% | SF-268 CNS 93.3% and 94.9% | SF-295 CNS 103% and 116% | SF-539 CNS 113% and 105% | UACC-257 melanoma 89.7% | M14 melanoma 108% and 98.6%
